Compound activity: PubChem, The Scripps Research Institute Molecular Screening Center
A selection: hits, their analogues and other compounds. The true share with any hit is near 2.9%.
PAFAH1B2 inh: PAFAH1B2 enzyme inhibitors, primary screen, biochemical, fluorescence polarization, human; Platelet-activating factor acetylhydrolase IB subunit alpha2 (Homo sapiens), P68402; inhibition, % at 3.39 µM; hit rate 1.2% among 340,000; recombinant PAFAH1B2, FP-rhodamine activity probe; AID 492953, 2010;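 active = inhibition above the mean of all tested compounds plus 3 SD, cut at about 24% in these data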;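 note: 0% = enzyme with DMSO and 100% = wells lacking PAFAH1B2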
pPAFAH inh: pPAFAH enzyme inhibitors, primary screen, biochemical, fluorescence polarization, human. Platelet-activating factor acetylhydrolase (Homo sapiens), Q13093. hit rate 1.5% among 330,000. AID 463082, 2010. inhibition, % at 3.39 µM. recombinant pPAFAH, FP-rhodamine probe fluorescence polarization;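 active = inhibition above the mean inhibition across the screen plus 3 SD, cut at about 25% in these data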;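 note: inhibitors block binding of the rhodamine activity-based probe so polarization drops; 0% = enzyme with DMSO and 100% = wells lacking pPAFAH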
PME-1 primary: PME-1 inhibitors via competitive probe labeling, primary screen, biochemical, fluorescence polarization, FP-Rh probe, HTS. Protein phosphatase methylesterase 1 (Homo sapiens), Q9Y570. AID 2130, 2009. inhibition, % at 5.9 µM. recombinant PME-1. hit rate 0.53% among 320,000;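 active = inhibition above the campaign mean of all compounds plus 3 SD, cut at about 26% in these data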;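 note: competitive labeling of PME-1 active site by serine hydrolase directed probe; 0% = PME-1 with DMSO and 100% = wells lacking PME-1 enzyme; inhibitors block probe labeling so polarization falls and inhibition rises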
PAFAH2 FP inh: PAFAH2 enzyme inhibitors, primary screen, biochemical, fluorescence polarization, human; Platelet-activating factor acetylhydrolase 2, cytoplasmic (Homo sapiens), Q99487; recombinant PAFAH2, FP-rhodamine activity probe; inhibition, % at 3.39 µM; hit rate 0.99% among 340,000;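 active = inhibition above the mean over all tested compounds plus 3 SD, cut at about 30% in these data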;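 note: inhibitors block probe labeling of enzyme so polarization drops; 0% = enzyme with DMSO and 100% = wells lacking PAFAH2 protein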
Fam108B inh: mouse Fam108B serine hydrolase inhibitors, primary screen, counter-screen for RBBP9 inhibitor project, biochemical, fluorescence polarization; recombinant Fam108B, FP-Rh probe fluorescence polarization; inhibition, % at 9.51 µM; hit rate 0.33% among 300,000;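 active = inhibition above the screen mean inhibition plus 3 SD, computed separately per campaign, cut at about 18% in these data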;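 note: inhibitors lower polarization as less probe binds the enzyme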
PAFAH1B3 inh: PAFAH1B3 enzyme inhibitors, primary screen, biochemical, fluorescence polarization, human; Platelet-activating factor acetylhydrolase IB subunit alpha1 (Homo sapiens), Q15102; recombinant PAFAH1B3, FP-rhodamine probe; inhibition, % at 3.39 µM; hit rate 0.28% among 340,000; AID 492972, 2010;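 active = inhibition above the screen-wide average of all tested compounds plus 3 SD, cut at about 25% in these data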;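 note: 0% = enzyme with DMSO only and 100% = wells lacking PAFAH1B3 protein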
Target sequence (Q15102 whole entry, looked up): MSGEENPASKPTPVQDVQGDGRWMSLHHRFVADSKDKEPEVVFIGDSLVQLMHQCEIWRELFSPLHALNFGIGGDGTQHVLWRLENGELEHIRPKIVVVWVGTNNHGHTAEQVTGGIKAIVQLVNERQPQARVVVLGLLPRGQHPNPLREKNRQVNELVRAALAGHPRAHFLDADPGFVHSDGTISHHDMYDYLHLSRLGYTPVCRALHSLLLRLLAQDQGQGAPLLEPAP
The depositor's hits bear a star; · = no result given.

SMILES	PAFAH1B2 inh	pPAFAH inh	PME-1 primary	PAFAH2 FP inh	Fam108B inh	PAFAH1B3 inh
O=c1[nH]c(CN2CCN(S(=O)(=O)c3ccc(Cl)cc3)CC2)nc2cc(Cl)ccc12	24*	-8	4	1	4	4
Nc1cc2c(cc1O)CCCC2	9	31*	3	3	10	3
CSc1ccc(C(c2c(C(=O)O)[nH]c3ccccc23)c2c(C(=O)O)[nH]c3ccccc23)cc1	62*	29*	0	27	2	6
Oc1c(Br)cc(Br)cc1CNc1cnc2ccccc2c1	2	15	46*	8	4	7
COc1cccc(NC(=O)CN2CCC(C)CC2)c1	4	6	3	-6	0	6
O=C1C=C(N2CCN(c3ccccn3)CC2)C(=O)c2c(O)ccc(O)c21	3	·	·	16	·	16
COc1ccccc1NCCC(=O)O	-6	2	-1	-4	-3	10
Cc1cc(-c2nn(-c3ccccc3F)cc2CN2CCN(c3ccccn3)CC2)c(C)s1	-3	4	-1	2	-3	1
Cc1ncc(CSc2ccc(Cl)cc2)c(CO)c1O	27*	0	-6	1	3	6
O=C(COC(=O)CC1CCCC1)Nc1ccc(OC(F)F)cc1	1	28*	4	62*	-9	3
O=C(Oc1ccc(Br)cc1C(=S)N1CCOCC1)c1ccc(F)cc1	2	5	12	13	2	9
Cc1noc(/C=C/N(C)C)c1S(=O)(=O)N1CCCC(C(=O)NCCC2=CCCCC2)C1 (stereo not drawn)	20	25*	1	-2	-2	2
Cc1ccc(CN=C2NC(=O)C(CC(=O)NCCc3ccccc3)S2)cc1 (stereo not drawn)	42*	11	4	0	4	-1
N#CCSc1nc2cc(C(=O)N3CCC(C(N)=O)CC3)ccc2c2nc3ccccc3n12	-4	16	2	10	-1	9
O=C(NNC(=O)C12CC3CC(CC(Cl)(C3)C1)C2)c1csc(N2CCOCC2)n1	33*	0	2	11	3	3
CCN(CC(=O)Nc1ccc(NC(C)=O)cc1)CC(=O)Nc1cc(C)on1	-6	3	1	13	·	-2
COc1ccc(CCn2c(N3CCOCC3)nc3c2c(=O)[nH]c(=O)n3C)cc1	2	1	3	7	-3	4
CCc1ccc2[nH]c(O)c(N=NC3=NC(=O)CS3)c2c1	34*	24	32*	-5	17	9
N#Cc1c(NC(=O)CSc2n[nH]c(N)n2)oc(-c2ccccc2)c1-c1ccccc1	25*	12	0	-3	9	10
COc1ccc(N2Cc3ccc(C(=O)N/N=C\c4ccc(O)cc4O)cc3C2)cc1	·	39*	48*	·	50*	·
Cc1ccc(CS(=O)(=O)Cc2ccc(C(=O)NCc3ccco3)o2)cc1	1	34*	-4	3	-5	0
CCOC(=O)N1CCN(c2ncnc3c2[nH]c2ccc(F)cc23)CC1	8	10	8	-10	0	9
CC(C)c1cc(Nc2cccc(O)c2)cc(C(C)C)c1O	·	26*	11	·	14	·
CCN(CCCNC(=O)CCCn1c(=O)[nH]c2ccccc2c1=O)c1cccc(C)c1	2	4	-2	3	5	6
O=C(COc1ccc(Br)cc1Cl)NCCCN1CCOCC1	-1	2	2	-1	8	3
O=C1/C(=C\c2ccco2)SC(=S)N1c1ccc(O)cc1	-1	34*	4	-6	16	2
CN(c1ccccc1)S(=O)(=O)c1cccc(NC(=O)c2cc3ccccc3oc2=O)c1	3	-5	-10	-3	2	13
